# Inconclusive results are not listed. A call without a number means that no potency is given here. Unmarked numbers belong to inactive results. The source made the active and inactive calls. Calls follow the shape of the dose curve; as a rule, active = well fitted curve in the direction sought with a large enough effect; inconclusive = small, poorly fitted or top-dose-only effect, or another doubt; inactive = no such curve, though single readings can be large; an effect the other way counts as inactive or inconclusive. Where a SMILES comes first, the peptide text is derived from it. The star is where a group is joined. Cbz = O=C(OCc1ccccc1)*; CH2F = FC*
# How the values were obtained:
# [1] = P-glycoprotein substrates identified in KB-3-1 adenocarcinoma cell line, qHTS therapeutic library screen (AID 1346986); conditions: KB-3-1 parental cells viability, CellTiter-Glo, 72 h; series mostly up to 44.5 µM; also: nearly all actives have a fitted effect of over 60% in size
# Method in brief: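 Resistance attributable to P-gp was assessed by comparing AC50 in KB-8-5-11 with parental KB-3-1 and by tariquidar reversal. Cells were exposed 72 h and viability read by CellTiter-Glo.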
# [2] = P-glycoprotein substrates identified in KB-8-5-11 adenocarcinoma cell line, qHTS therapeutic library screen (AID 1346987); conditions: KB-8-5-11 (P-gp overexpressing) viability, CellTiter-Glo, 72 h; series mostly up to 44.5 µM; also: nearly all actives have a fitted effect of over 65% in size
# Method in brief: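 Steps: plate 500 KB-8-5-11 cells/well in DMEM + 10% FCS (colchicine removed); pin compounds in dose-response; incubate 72 h, 37 degree C, 5% CO2; add CellTiter-Glo, 5 min; read luminescence.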
structure (smiles),measurement,setting,value
CC1=C(CC/C(C)=C/C(=O)O)[C@@]2(C)CCCC(C)(C)C2CC1=O (stereo partly specified),Potency,[1],inactive
same,Potency,[2],inactive
CC(C)C1NC(=O)CNC(=O)C2CCCN2C(=O)C(Cc2c[nH]c3ccccc23)NC(=O)CNC(=O)C(Cc2ccc(O)cc2)NC(=O)CNC1=O (stereo unspecified) (cyclo(GVGYGWP); configuration not given here),Potency,[1],inactive
same,Potency,[2],inactive
COc1cc2c(cc1O)CC(O)(CO)C(CO)C2c1ccc(OC2OC(CO)C(O)C(O)C2O)c(OC)c1 (stereo unspecified),Potency,[1],inactive
same,Potency,[2],inactive
N#Cc1cccc(-c2nc(-c3cccnc3)no2)c1,Potency,[1],inactive
same,Potency,[2],inactive
N#CC1C(=O)N=C(c2cc(Cl)ccc2O)C=C1c1cc(OCc2ccccc2)cc(OCc2ccccc2)c1 (stereo unspecified),Potency,[1],inactive
same,Potency,[2],inactive
CCC(=O)OCC(=O)[C@@]1(OC(=O)CC)[C@@H](C)C[C@H]2[C@@H]3CCC4=CC(=O)C=C[C@]4(C)[C@@]3(F)[C@@H](O)C[C@@]21C,Potency,[1],inactive
same,Potency,[2],inactive
CCNC(=O)OC1CCN(c2nncc3cc(OC)c(OC)cc23)CC1,Potency,[1],inactive
same,Potency,[2],inactive
O=C(O)[C@H](Cc1ccccc1)Oc1ccc(-c2ccccc2)cc1,Potency,[1],inactive
same,Potency,[2],inactive
CC(C)C1(O)NC(=O)C(CC2(O)c3ccccc3N3C(=O)C(C)(C)NC32)n2c1nc1ccccc1c2=O (stereo unspecified),Potency,[1],inactive
same,Potency,[2],inactive
O=C(O)CC1CCC(c2ccc(NC(=O)c3nnc(Nc4ccc(F)c(F)c4)o3)cc2)CC1 (stereo unspecified),Potency,[1],inactive
same,Potency,[2],inactive
CC(O)C1NC(=O)C2CCCN2C1=O (stereo unspecified),Potency,[1],inactive
same,Potency,[2],inactive
C#CCCCn1cc(-c2cccc3c2N[C@@H](C)CC(=O)N3)cn1,Potency,[1],inactive
same,Potency,[2],inactive
C[C@@H]1O[C@@H](O[C@H]2[C@H](O[C@H]3[C@H](O[C@H]4CC[C@@]5(C)C(CC[C@]6(C)C5CC=C5[C@@H]7CC(C)(C)C[C@@H](O)[C@]7(C)CC[C@]56C)[C@@]4(C)CO)O[C@H](C(=O)O)[C@@H](O)[C@@H]3O)O[C@H](CO)[C@H](O)[C@@H]2O)[C@H](O)[C@H](O)[C@H]1O (stereo partly specified),outcome,[1],inactive [at 9.29 µM]
same,outcome,[2],inactive [at 9.29 µM]
CC1CCC2(C(=O)O)CCC3(C)C(=CCC4C5(C)C[C@@H](O)[C@@H](O)C(C)(CO)C5CCC43C)C2C1(C)O (stereo partly specified),Potency,[1],inactive
same,Potency,[2],inactive
COc1ccnc(CCc2nc3ncccc3[nH]2)c1,Potency,[1],inactive
same,Potency,[2],inactive
C[C@@H]1O[C@@H](O[C@@H]2\C=C/C=C\C=C/C=C\C[C@H](C)OC(=O)/C=C\[C@H]3O[C@@H]3C[C@H](O)C[C@]3(O)C[C@@H](O)[C@@H](C(=O)O)[C@H](C2)O3)[C@H](O)[C@H](N)[C@@H]1O,Potency,[1],inactive
same,Potency,[2],inactive
C=C1CC[C@H]2[C@@](C)(CCC(O)[C@@]2(C)CO)[C@@H]1/C=C/C(=C\C(=O)O)C(=O)O (stereo partly specified),Potency,[1],inactive
same,Potency,[2],inactive
CC(C)(O)C1CC=C(C(=O)OC[C@H]2O[C@@H](Oc3cc(C(=O)O)cc(O)c3O)[C@H](O)[C@@H](O)[C@@H]2O)CC1 (stereo partly specified),Potency,[1],inactive
same,Potency,[2],inactive
NC(N)=NCCC[C@H](NC(=O)c1sccc1NS(=O)(=O)c1cccc2nsnc12)C(=O)O,Potency,[1],inactive
same,Potency,[2],inactive
CC[C@@H](Nc1c(Nc2cccc(C(=O)N(C)C)c2O)c(=O)c1=O)c1ccc(C)o1,Potency,[1],inactive
same,Potency,[2],inactive
C[C@@H]1[C@H](O)[C@@H]2OC(=O)C3=C2[C@H](CCC3)[C@@]12C[C@@H](c1ccoc1)OC2=O,Potency,[1],inactive
same,Potency,[2],inactive
CC1(C)CC2C(O)C3=C(CC(C)(O)C2C1)C(=O)OC3 (stereo unspecified),Potency,[1],inactive
same,Potency,[2],inactive
O=C(O)CC(CCc1ccccc1)OC1OC(CO)C(O)C(O)C1O (stereo unspecified),Potency,[1],inactive
same,Potency,[2],inactive
N=C(N)c1ccc2nc(-c3cc(CC(=O)NC(CC(=O)O)C(=O)O)cc(-c4cc(S(N)(=O)=O)ccc4O)c3O)[nH]c2c1 (stereo unspecified),Potency,[1],inactive
same,Potency,[2],inactive
C=C1C[C@H](O)[C@@H](O)[C@@]2(C)C1[C@@H](O)[C@H]1OC(=O)C3[C@@H](C)[C@@H](O)[C@H](O)C2[C@]31C (stereo partly specified),Potency,[1],inactive
same,Potency,[2],inactive
C=C1CC[C@@]2(OC1)O[C@H]1CC3[C@@H]4CC=C5C[C@@H](O)C[C@@H](O[C@@H]6OC[C@H](O)[C@H](O)[C@H]6O[C@@H]6O[C@@H](C)[C@H](O)[C@@H](O)[C@H]6O)[C@]5(C)C4CC[C@]3(C)[C@H]1[C@@H]2C (stereo partly specified),Potency,[1],inactive
same,Potency,[2],inactive
CC1(C)COC(=O)[C@@H]1O[C@@H]1O[C@H](CO)[C@@H](O)[C@H](O)[C@H]1O,Potency,[1],inactive
same,Potency,[2],inactive
COC(=O)CC[C@H](NC(=O)[C@H](CC(C)C)NC(=O)OCc1ccccc1)C(=O)N[C@@H](Cc1cnc[nH]1)C(=O)N[C@@H](CC(=O)OC)C(=O)CF (Cbz-LE(OMe)HD(OMe)-CH2F),outcome,[1],inactive [at 9.29 µM]
same,"activity change, negative = cytotoxicity",[2],6.58% [at 9.29 µM]
